Screening results from PubChem BioAssay.
Most compounds without a hit are left out; they make up all but 6.1% or so of the library.
Luciferase inh = blocks Photinus pyralis firefly luciferase activity | purified firefly luciferase, luminescence, 8 min | Potency, µM (top dose mostly 57.1 µM), hits mostly inhibitors | 72,000 tested, 2.2% active; note: nearly all actives have a fitted effect of over 40% in size
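Luminescence read-out after 8 min at room temperature; enzyme reaction used luciferin plus 10 uM ATP (linear range) in imidazole buffer pH 7.2 with KCl, MgCl2, Tween 20 and BSA. Each sample was run as a titration.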
HEK293 cAMP ctrl = parental HEK293 cAMP activation (counter-screen) | Potency, µM (top dose mostly 57.1 µM), most hits filed as activators | AID 938 | 73,000 tested, 2.5% active | parental HEK293 CNG cAMP sensor, membrane potential fluorescence; note: nearly all actives have a fitted effect of over 55% in size
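Parental HEK 293 cells stably expressing a modified CNG channel (no TSHR) report cAMP rise as membrane depolarization. Membrane potential dye with 100 uM RO 20-1724 was loaded for 60 min at room temperature, then compound added for 30 min; fluorescence read at 590 nm.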
ERK AVP block = vasopressin-driven ERK pathway inhibition. 72,000 tested, 0.99% active. AID 995. Potency, µM (highest dose often 57.5 µM), hits mostly inhibitors. HEK293-V1b, vasopressin-stimulated pERK AlphaScreen; note: nearly all actives have a fitted effect of over 55% in size
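qHTS, compounds titrated on V1b-expressing HEK293 cells. Preincubation 30 min at 37C, vasopressin 25 nM for 5 min, lysis 10 min, bead incubation 5 hr at room temperature.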
TSHR agonist = agonists of human thyroid stimulating hormone receptor; 73,000 tested, 0.48% active; HEK293-CNG-TSHR cells (CNG channel as cAMP sensor), membrane potential dye, cAMP; Potency, µM (series often up to 57.1 µM), most hits filed as activators; active = well fitted activation curve with a large enough effect in the main read-out, with a control signal flat, not every such curve was filed as active; inconclusive = small, poorly fitted or top-dose-only effect, or a change in a side signal; inactive = no such curve, though single readings can be large or run the other way; reference of the percent scale not stated here;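 note: the control signal comes from parental cells without the receptor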
Target sequence (P16473 whole entry, looked up): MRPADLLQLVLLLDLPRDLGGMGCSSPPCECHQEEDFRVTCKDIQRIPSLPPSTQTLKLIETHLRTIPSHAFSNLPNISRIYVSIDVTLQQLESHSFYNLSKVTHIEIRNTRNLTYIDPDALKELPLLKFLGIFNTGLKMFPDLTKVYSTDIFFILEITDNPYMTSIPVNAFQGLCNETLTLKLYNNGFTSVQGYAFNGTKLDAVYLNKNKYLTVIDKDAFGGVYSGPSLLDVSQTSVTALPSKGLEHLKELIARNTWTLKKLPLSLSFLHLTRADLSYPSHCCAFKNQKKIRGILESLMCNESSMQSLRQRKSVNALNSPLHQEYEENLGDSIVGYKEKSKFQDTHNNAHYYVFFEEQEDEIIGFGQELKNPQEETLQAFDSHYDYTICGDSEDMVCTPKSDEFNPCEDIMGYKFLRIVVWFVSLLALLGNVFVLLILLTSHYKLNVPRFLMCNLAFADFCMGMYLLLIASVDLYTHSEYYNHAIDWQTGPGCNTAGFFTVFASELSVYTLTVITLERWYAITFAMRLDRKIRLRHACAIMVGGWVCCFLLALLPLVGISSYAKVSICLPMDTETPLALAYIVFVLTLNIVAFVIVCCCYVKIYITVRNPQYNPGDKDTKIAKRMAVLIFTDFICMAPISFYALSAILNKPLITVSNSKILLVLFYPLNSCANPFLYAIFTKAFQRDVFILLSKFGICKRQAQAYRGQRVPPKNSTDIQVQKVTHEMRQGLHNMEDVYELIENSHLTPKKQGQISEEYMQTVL
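HEK 293 cells stably expressing TSHR and a cAMP-gated CNG channel; parental CNG-only cells as counterscreen. Cells preloaded 60 min with membrane potential dye plus 100 uM RO 20-1724, then compound 30 min; fluorescence read at 590 nm.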
GBA activity = modulators of human glucocerebrosidase | P04062 | purified enzyme, resorufin glucoside fluorescence (screen aimed at inhibitors), 20 min | Potency, µM | 48,000 tested, 1.1% active; in the data active = potency below about 15 µM; inconclusive = mostly about 16 µM to 33 µM;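 note: the screen sought inhibitors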
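Compounds titrated against 0.2 nM normal enzyme, 30 uM resorufin beta-D-glucopyranoside substrate, citrate/phosphate buffer with taurocholate and tween-20, pH 5.9. Reaction ran 20 min at room temperature; fluorescence (Ex 548/Em 600) gave AC50.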
Bst PK mod = modulators of Bacillus stearothermophilus pyruvate kinase; Potency, µM; 51,000 tested, 1.2% active; purified pyruvate kinase, luminescence ATP production; ribose 5-phosphate activator present at AC10; in the data active = potency below about 11 µM; inconclusive = mostly about 12 µM to 25 µM;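 the screen sought inhibitors and activators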
Numbers stand for hits; i = inactive; ? = inconclusive; nt = no result given; [ ] = another dose, or the depositor's remark. Unless noted, calls come from the whole dose curve; as a rule, active = well fitted curve in the direction sought with a large enough effect; inconclusive = small, poorly fitted or top-dose-only effect, or another doubt; inactive = no such curve, though single readings can be large; an effect the other way counts as inactive or inconclusive.

SMILES | Luciferase inh | HEK293 cAMP ctrl | ERK AVP block | TSHR agonist | GBA activity | Bst PK mod
O=C1c2ccccc2-c2onc3ccc(NCc4ccco4)c1c23 | i | nt | nt | nt | nt | 5.3
COC(=O)C1C(=O)c2c([nH]c(C(=O)OCC3CCCO3)c2C)CC1C (stereo not given) | 7.9µM | i | i | i | nt | nt
O=C(Nc1ccc2c(c1)OCCO2)c1c(F)c(F)c(F)c(F)c1F | i | i | i | i | i | i
C[C@@](N)(Cc1c[nH]c2ccccc12)C(=O)O | i[11.4 µM] | i[11.4 µM] | i[11.5 µM] | i[11.4 µM] | nt | nt
C=C[C@@]1(C)CC(=O)[C@@]2(O)[C@@]3(C)[C@@H](O)CCC(C)(C)[C@@H]3[C@H](O)[C@H](OC(C)=O)[C@@]2(C)O1 | i | 0.079µM | 1.3µM | ? | nt | nt
COc1ccc(-c2csc(C3=C(O)CN(Cc4ccc(S(N)(=O)=O)cc4)C3=N)n2)cc1OC | i | i | i | i[11.4 µM] | i | i
O=C(CSc1ncnc2c1oc1ccccc12)N1CCCc2ccccc21 | i | 32µM | ? | ? | i | i
CN(C)c1ccc(-c2nc(Nc3ccncc3)c3ccccc3n2)cc1 | 0.4µM | i | 16µM | ? | nt | nt
N[C@@]1(C(=O)O)CCC[C@@H]1C(=O)O | i[11.4 µM] | i[11.4 µM] | i[11.5 µM] | i[11.4 µM] | nt | nt
O=C(Oc1ccccc1)n1c(=O)oc2ccc(Cl)cc21 | nt | i | nt | i | nt | nt
O=C1C2=CC[C@H]3C(=O)N(Cc4ccc5c(c4)OCO5)C(=O)[C@@H]3[C@@H]2[C@H](O)[C@@H]2O[C@H]12 | i[11.4 µM] | i[11.4 µM] | i[11.5 µM] | i[11.4 µM] | nt | nt
CN1CCN(c2ncncc2-c2cccnc2)CC1 | i[2.29 µM] | ? | i | ? | nt | nt
COCCN(CCOC)S(=O)(=O)c1ccc(C(=O)Nc2nnc(C)o2)cc1 | i | i | i | i | i | i
c1ccc2sc(N3CCN(Cc4ccc5c(c4)OCO5)CC3)nc2c1 | i | i | i | i | nt | nt
COc1ccc(OC(C)C(=O)N2CCc3ccccc3C2)cc1 (stereo not given) | i | i | i | i | i | i
c1ccc(CNc2nc(-c3ccc4c(c3)OCO4)nc3ccccc23)cc1 | i[2.29 µM] | i | 20µM | i | nt | nt
CCOC(=O)c1c(C)n(OCc2ccccc2)c2ccc3nonc3c12 | i | 10µM | i | ? | nt | nt
CCCCCCCCCCCCCCCC(=O)OC(CO)CO | nt | i | i | i | nt | nt
COc1ccc(CNc2cc(-c3ccccc3Cl)ncn2)c(OC)c1 | i[2.29 µM] | 20µM | 16µM | ? | nt | nt
CC(C)CC(c1nnnn1Cc1ccco1)N1CCN(C2CCCC2)CC1 (stereo not given) | i | 3.2µM | i | ? | i | i
N=C1C(c2ccccc2)=C(O)C2CCc3ccccc3N12 (stereo not given) | i | i | i | i | i | nt
COc1ccc(-n2ccnc2SCC(=O)Nc2ccccc2)cc1 | i | 3.2µM | i | ? | i | i
CCCNC(=O)OC[C@@H]1O[C@H](CCO/N=C(\C)CCN2CCCCc3nc(C)c(C)cc32)C=C[C@@H]1Oc1ccc(OC)cc1 | i[11.4 µM] | i[11.4 µM] | i[11.5 µM] | i[11.4 µM] | nt | nt
O=C(c1cc(C(F)(F)F)cc(C(F)(F)F)c1)N1CCC[C@@]2(CCN(c3ccncc3)C2)C1 | i[11.4 µM] | ? | i | ? | nt | nt
COCCn1c(C)cc(C(=O)CSc2n[nH]c(N)n2)c1C | i | i | i | i | i | i
SMILES | Luciferase inh | HEK293 cAMP ctrl | ERK AVP block | TSHR agonist | GBA activity | Bst PK mod
CCc1ccc(CNc2ccc(O)cc2)cc1 | i | i | ? | i | 11 | nt
COC(=O)Cn1ncc2c(C)n(Cc3ccccc3)c(C)c2c1=O | 20µM | ? | i | ? | nt | nt
Nc1ccc(O)c(-c2nc3ccccc3s2)c1 | ? | i | i | i | nt | nt
Nc1nncn1C(=O)c1cccs1 | i | i | i | i | i | 2.47
O=C(Nc1ccc2c(c1)OCO2)c1cccc2c1C(=O)N(C1CCCCC1)C2 | i | i | i | 3.2µM | nt | i
C=CCn1cnc2c(c1=O)c1nc3ccccc3nc1n2/N=C/c1ccccn1 | i | i | i | i | 8.4 | i
CCCCCNC(=O)c1ccc2c(=O)n(CC3CCCO3)c(=O)[nH]c2c1 (stereo not given) | i | i | i | i | 11 | i
COc1ccc(C(=O)c2c[nH]c3ccccc23)cc1 | 10µM | i[11.4 µM] | i | i[11.4 µM] | nt | nt
